Screen size: about 290,000 compounds; about 3,000 (1%) were called active. For the sample, actives were picked, then their nearest neighbours and some compounds at random. Values without a mark were called inactive. Cut-off read from the data, not from the text of the source: active = inhibition mostly above about 36% (no sharp cut-off); inactive = mostly below about 34%.

The nature of this assay: inhibition of NOD1-driven NF-kB reporter – cell-based, luminescence, uHTS, primary screen (AID 1578).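 Note: HEK-293T reporter cells stimulated with the NOD1 agonist gamma-tri-DAP.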 The note with it: NOD1-driven NF-kB luciferase reporter cells, at 4 µM, active compounds read high. Background: Reporter assays use an easily measured gene product as a stand-in for the process of interest.
As a reminder, the inhibition is the drop in the measured response relative to a control, in per cent. Regarding `Oc1c(C=NCc2ccc(F)cc2)[nH]c2ccc(Br)c(Cl)c12`, the inhibition was -16.1%.
For `C/C(=N\NC(=O)c1ccccn1)C12CC3CC(CC(C3)C1)C2`, the inhibition is -2.5%.
Turning to `Cc1cccn2c(=O)c(C=Nc3c(C)n(C)n(-c4ccccc4)c3=O)c(N3CCCC3)nc12`, the inhibition was -3.8%.
`CCC(=O)N1CCN(c2nc(C)nc3sc(C)c(C)c23)CC1`: the inhibition is 9.5%.
Turning to `CC(C)N1C/C(=C/c2cccnc2)C(=O)/C(=C/c2cccnc2)C1`, the inhibition was 49.5%.
As for `CC1(C)CN(c2cccc(Br)c2)C1=O`, the figure is -15.6%; as for `Cc1nc(Cl)c(C(=O)NCc2ccccc2)c(C)c1[N+](=O)[O-]`, -6.1%; as for `CC1=C(C)C(=O)C(CCCCC#CCCCC#CCO)=C(C)C1=O`, -6.7%.
As for `COc1ccc2c(c1)C(=O)CC(c1ccccc1F)O2` (configuration not stated), the figure is 5.9%.
Then `Cc1nc(Cl)c2c(n1)NC(=O)CO2`, with 0.5%.
For `CN(C)c1ccc(/C=C/c2ccc3ccccc3n2)cc1`, the inhibition was 59.1% (active).
In the case of `COc1ccc(C2C(C#N)=C(N)N(c3cccnc3)C3=C2C(=O)CC(C)(C)C3)cc1OC` (configuration not stated), the inhibition was 63.5% (active).
Then `COc1ccc(OC)c(-c2cc(C3CCN(c4cc(Cl)nc(N)n4)CC3)[nH]n2)c1`, with 56.3% (active); and `CCN(CC)CC(=O)c1c[nH]c2ccc(C)cc12`, with -11.4%; and `O=c1[nH]cnc2c1sc1nc(-c3ccccc3)c3c(c12)CCCC3`, with 34.8%.
In the case of `CCN1C(=O)c2ccccc2Sc2ccc(C(=O)NC(C)C)cc21`, the inhibition is 0.6%.
For the compound `NC1=NC(=O)C(CC(=O)Nc2ccc3c(c2)OCO3)S1` (configuration not stated), the inhibition is -24.1%.
Consider `CCOC(=O)c1sc(-c2ccc(F)cc2)cc1N`, for which the inhibition was -18.5%.
Regarding `CCOc1cccc(CNc2ccc(O)cc2)c1OCc1ccc(Cl)cc1`, the inhibition is 22.1%.
As for `CCOc1ccc(C2NCCc3cc(OC)c(OC)cc32)cc1OC` (configuration not stated), the figure is 83.1% (active); as for `Cc1ccc(OCc2cc(C(=O)NCc3cc(F)ccc3C)no2)cn1`, -13.5%.
For `Cc1ccccc1C(=O)Nc1ccnn1C1CCN(C2CCSCC2)CC1`, the inhibition was -16.1%.
Then `COc1ccc(-n2nc3c(c2NC(=O)CCCl)CSC3)cc1`, with 1.9%.
On to `O=C(Nc1ccc(Cl)cc1)Nc1nnc(CSCc2ccccc2)s1`, for which the inhibition was -3.9%.
`CC1Cc2ccccc2N1C(=O)CSc1nnc2c(n1)[nH]c1ccc(F)cc12` (configuration not stated): the inhibition was 48.5% (active).
Regarding `CC(C)C(C)NC(=O)COC(=O)c1cc(S(=O)(=O)N(C)C)ccc1N1CCCC1` (configuration not stated), the inhibition was -50.6%.
Consider `Cc1ccc(O)c(C(=O)c2cc(C#N)c(=O)n(C(C)c3ccccc3)c2)c1` (configuration not stated), for which the inhibition was -4.6%.
Regarding `COc1ccc(CC(=O)NNC(=O)COc2ccc3ccccc3c2)cc1`, the inhibition was -32%.
`C=CCn1c(C)csc1=Nc1ccc(C(=O)O)cc1`: the inhibition was -39.1%.
On to `CCOc1cccc(CNc2ccc(O)cc2)c1OCc1ccccc1Cl`, for which the inhibition was 39.2% (active).
Take `CCC1CCCCN1S(=O)(=O)c1ccc(S(=O)(=O)N(Cc2cccs2)C2CC2)cc1` (configuration not stated): the inhibition was 7.6%.
Take `Cc1oc2ccc(O)c(CN(C)C)c2c1C(=O)c1ccccc1`: the inhibition is -26.2%.
As to `Cn1cc(Br)c(C(=O)n2cc(Br)cn2)n1`, the inhibition was -7.4%.
Take `CCCCNCc1cc(Cl)c(OCCC)c(OCC)c1`: the inhibition is -20.5%.
Take `c1ccc(NC2=NCCN2CC2CCCC2)cc1`: the inhibition is -17.2%.
As for `COc1cc(SC)ccc1C(=O)Nc1ccc(Cl)cn1`, the figure is 16.3%; as for `CCOc1ccc2nc(NC(=O)CSc3nc4cccnc4n3C)sc2c1`, -1%.
For `O=C(/C=C/c1ccccc1)Nc1cc(NC(=O)/C=C/c2ccccc2)cc(C(=O)O)c1`, the inhibition is -29.4%.
As to `CNC(=O)NC(=O)Cn1cnc2sc(-c3ccccc3)cc2c1=O`, the inhibition is 0.3%.
As to `CNC(=O)COC(=O)c1ccc(OCC(=O)Nc2ccccc2OC)c(OC)c1`, the inhibition was -18.6%.
As for `O=C(COc1ccccc1)NCc1ccc(-n2cccc2)cc1`, the inhibition was -34.8%.
For `Cc1cccc(N=C2NN=C(c3ccc4c(c3)OCCO4)CS2)c1`, the inhibition was -35.2%.
Consider `CCSC1=NN2CCS(=O)(=O)N=C2S1`, for which the inhibition is 44.5% (active).
On to `CC1=CN2C(=N)/C(=C/c3ccc(Sc4ccc(C)cc4)o3)C(=O)N=C2S1`, for which the inhibition is -6.2%.
`CC1(c2cccc([N+](=O)[O-])c2)CC(C)(C)N(C(=O)c2ccccc2)c2ccccc21` (configuration not stated): the inhibition was 82.6% (active).
With `CCOc1ccc(C(C)NC(=S)NCc2ccc(F)cc2)cc1` (configuration not stated), the inhibition was 8.6%.
Regarding `O=C1C=C(Nc2ccccc2)c2ccccc2C1=O`, the inhibition is -24.6%.
With `O=S(=O)(NCCN1CCOCC1)c1ccc(-c2ccc(S(=O)(=O)NCCN3CCOCC3)cc2)cc1`, the inhibition is -11.2%.
Turning to `Cc1ccc(C(=O)CSc2nc(-c3ccccc3)cc(=O)[nH]2)cc1`, the inhibition was 64.8% (active).
For the compound `COc1ccc(C2NC(=O)CCC2[N+](=O)[O-])cc1` (configuration not stated), the inhibition is -17.7%.
For `N#Cc1ccccc1NC(=O)CSc1nnc(-c2ccncc2)o1`, the inhibition is 4.5%.
In the case of `Cn1c(CCN2CCN(c3ccccn3)CC2)nc2cc(NC(=O)COc3ccc(Cl)cc3)ccc21`, the inhibition was 21%.
In the case of `CC(C)c1cccc(C(C)C)c1NC(=O)CCl`, the inhibition was 68.4% (active).
On to `COc1cccc(N(C(=O)c2ccco2)C(C(=O)NC2CCCC2)c2ccc(N(C)C)cc2)c1` (configuration not stated), for which the inhibition was -6.7%.
With `CC(C)C(NS(=O)(=O)c1cccc2nsnc12)C(=O)NC1CCCCC1` (configuration not stated), the inhibition was -5.2%.
Take `CCCCn1c(SCC(=O)N2CCC(C)CC2)nc2ccsc2c1=O`: the inhibition was -16.2%.
Turning to `CCCCN(Cc1ccccc1)c1ncnc2nc[nH]c12`, the inhibition is -41%.
For `N#C/C(=C(/O)c1ccc(Cl)cc1)c1nc2ccccc2[nH]1`, the inhibition is 3.5%.
Turning to `CCc1ccc(NC(=O)COc2cccc(-n3cnnn3)c2)cc1`, the inhibition was 4.3%.
On to `CC(=O)C(C)n1c(CN2CCN(C(=O)c3ccco3)CC2)nc2c1c(=O)n(C)c(=O)n2C` (configuration not stated), for which the inhibition was -0.4%.
As for `COc1cc(C(=O)OCC(=O)Nc2ccc(F)cc2F)cc(OC)c1OC`, the figure is 3.5%; as for `CCCc1cc(=O)[nH]c(SCC(=O)NCCC2=CCCCC2)n1`, -16.8%; as for `Cc1[nH]nc2c1C(c1ccsc1)C(C#N)=C(N)O2` (configuration not stated), -7.7%.
Take `COC1=C(OC)C(=O)C(CCCCCCCCCCO)=C(C)C1=O`: the inhibition was 87.7% (active).
Consider `O=C(NC1CCCCC1)N1CCCC(CNS(=O)(=O)Cc2ccccc2)C1` (configuration not stated), for which the inhibition was -23.7%.
Turning to `Cc1ccc(CNC(=O)C2CC3Cn4c(nc5cc(C)c(C)cc54)C3N2C)o1` (configuration not stated), the inhibition is -2.6%.
`Cc1cc(C(=O)Nc2nnc(C(F)(F)F)s2)cs1`: the inhibition was -7.7%.
For `Cc1cc(/C=C2\Sc3ccccc3N2C)cc(C)[n+]1CC1CCCO1` (configuration not stated), the inhibition is 56.7% (active).
With `COc1ccc(CSc2nc(C)[nH]c2[N+](=O)[O-])cc1[N+](=O)[O-]`, the inhibition was -4.2%.
Take `N#Cc1cnc(SCC(=O)NNC(=O)COc2cccc3ccccc23)nc1N`: the inhibition is -19.9%.
In the case of `CCOC(=O)C(=CNc1cc(C(F)(F)F)ccc1N1CCOCC1)C(=O)OCC`, the inhibition was 4%.
Then `Cc1ccccc1NC(=S)N1CCN(Cc2ccc3c(c2)OCO3)CC1`, with -15.3%; and `COc1ccc(-c2c(NC(=O)c3ccco3)n(-c3ccccc3)nc(C)c2=O)cc1`, with -7.7%.
Take `CS(=O)(=O)n1nc(-c2ccccc2)nc1NCc1ccco1`: the inhibition is 57.3% (active).
Then `Cc1cc(C)nc(N(C#N)Cc2ccccc2C)n1`, with -6.3%; and `Cc1cc(C(=O)CSc2nnc(-c3ccco3)o2)c(C)n1CC1COc2ccccc2O1` (configuration not stated), with 43.4%; and `COc1cc(C=C(c2nc3ccccc3s2)c2nc3ccccc3s2)ccc1O`, with 7.4%.
With `COc1cccc(C(=O)NCCCNC(=O)c2cccc(OC)c2)c1`, the inhibition is -4.9%.
For `CCOC(=O)c1ccccc1NC(=O)CSc1ccc(-c2cccnc2)nn1`, the inhibition was 59.2% (active).
Then `COc1ccc(CN(C)C(=O)c2cnc(OC)cc2C(F)(F)F)c(OC)c1`, with 1%.
For `CN(CCN1CCOCC1)Cc1nc(-c2cccs2)no1`, the inhibition is -22.4%.
With `COc1cc(/C=C/C(=O)N2C(=O)c3cccc(N)c3C2=O)cc(OC)c1OC`, the inhibition is 17.4%.
In the case of `CC(C)N(c1ccccc1)c1ccc(NC(=O)CCl)cc1`, the inhibition was 95.4% (active).
For the compound `CC(=O)OCC(=O)Nc1cc(S(=O)(=O)N2CCCCCC2)ccc1Cl`, the inhibition is -22.1%.
Take `CC(=O)N1CN(Cc2ccccn2)Cc2c1sc1c2CCCC1`: the inhibition was -11.9%.
As for `O=C(c1ccc2c(Cl)c3c(nc2c1)CCCC3)N1CCC(N2CCCCC2)CC1`, the figure is -13.1%; as for `O=C(c1ccco1)N1CCN(Cc2nnc(-c3cccc(Br)c3)o2)CC1`, 37.7%.
For the compound `CCCC(=O)Nc1nc2c(s1)COc1ccccc1-2`, the inhibition was 48.7%.
Take `CC1=C(C(=O)N2CCOCC2)C(c2ccc(-c3ccccc3)cc2)NC(=S)N1` (configuration not stated): the inhibition was -25.1%.
Consider `NC(N)=NC(=S)Nc1ccc(Cl)cc1`, for which the inhibition was -15.3%.
Take `CC1=CN2C(=N)/C(=C/c3ccc(Sc4ccc(Cl)cc4)o3)C(=O)N=C2S1`: the inhibition is 76.7% (active).
Consider `Cc1ccc(-n2c(-c3ccccc3)c[n+]3c2CCC3)cc1`, for which the inhibition was 9.5%.
As for `Cc1ccc2nc(NC(=O)c3ccccc3F)sc2c1`, the figure is -69.7%; as for `CN1CCN(c2nc3ccccc3nc2C(C#N)C(=O)OC2CCCCC2)CC1` (configuration not stated), 11.4%; as for `COc1ccc(S(=O)(=O)N(C)CC(=O)N2CCCC2)cc1OC`, -5.3%.
On to `CCc1noc(C)c1C(=O)Nc1ccccc1C(C)(C)C`, for which the inhibition was 38.7%.
As for `COc1ccc(CCn2ccc(O)c(Cc3ccc(Cl)cc3)c2=O)cc1OC`, the figure is 3.1%.
Regarding `Cc1cc(C)c(C(CC(=O)c2cccs2)C(C#N)C#N)c(C)c1` (configuration not stated), the inhibition was 26.3%.
In the case of `CCOc1ccc(C(=O)Nc2cccc3ncccc23)cc1Cl`, the inhibition is 8.8%.
Then `Cc1ccsc1/C=N/N1CCOCC1`, with -33.4%; and `COc1ccc(NC(=S)N2c3ccccc3CC2C)cc1OC` (configuration not stated), with 30.4% (active); and `CC(C)(C)C(=O)NC(CC(=O)O)c1ccccc1` (configuration not stated), with -18.6%.

Source of the values: PubChem BioAssay AID1578 (Sanford-Burnham Center for Chemical Genomics, 2009).
